According to publication PMC5540273 (PLoS ONE, 2017):

Key:
Details in all cases: concentration: 1 μM, replicates: in singlicate; n = 1
[1] = test system: CDKL2
[2] = test system: CDKL3
[3] = test system: CDKL5
[4] = test system: CHEK1
[5] = test system: CHEK2
[6] = test system: CIT
[7] = test system: CLK1
[8] = test system: CLK2
[9] = test system: CLK3
[10] = test system: CLK4
[11] = test system: CSF1R-autoinhibited
[12] = test system: CSF1R
[13] = test system: CSK
[14] = test system: CSNK1A1L
[15] = test system: CSNK1A1
[16] = test system: CSNK1D
[17] = test system: CSNK1E
[18] = test system: CSNK1G1
[19] = test system: CSNK1G2
[20] = test system: CSNK1G3
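Note: KINOMEscan kinase panel screen.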

NC(=O)c1sc(-n2cnc3ccccc32)cc1OCc1ccccc1F [GSK1024306]
%Inh [1]: 22% | %Inh [2]: 0% | %Inh [3]: 0% | %Inh [4]: 0% | %Inh [5]: 0% | %Inh [6]: 39% | %Inh [7]: 37% | %Inh [8]: 0% | %Inh [9]: 0% | %Inh [10]: 42% | %Inh [11]: 24% | %Inh [12]: 0% | %Inh [13]: 0% | %Inh [14]: 0% | %Inh [15]: 0% | %Inh [16]: 17% | %Inh [17]: 20% | %Inh [18]: 0% | %Inh [19]: 0% | %Inh [20]: 18%

CC(C)(C)c1ccc(-n2cnc3c(N)ncnc32)cc1 [SKF-97263]
%Inh [1]: 0% | %Inh [2]: 0% | %Inh [3]: 0% | %Inh [4]: 34% | %Inh [5]: 0% | %Inh [6]: 31% | %Inh [7]: 36% | %Inh [8]: 20% | %Inh [9]: 19% | %Inh [10]: 50% | %Inh [11]: 0% | %Inh [12]: 58% | %Inh [13]: 0% | %Inh [14]: 17% | %Inh [15]: 40% | %Inh [16]: 3% | %Inh [17]: 18% | %Inh [18]: 6% | %Inh [19]: 13% | %Inh [20]: 25%

COc1ccc(-c2oc3ncnc(N)c3c2-c2ccc(OC)cc2)cc1 [SB-589132]
%Inh [1]: 2% | %Inh [2]: 0% | %Inh [3]: 2% | %Inh [4]: 0% | %Inh [5]: 0% | %Inh [6]: 0% | %Inh [7]: 29% | %Inh [8]: 0% | %Inh [9]: 0% | %Inh [10]: 0% | %Inh [11]: 70% | %Inh [12]: 61% | %Inh [13]: 0% | %Inh [14]: 12% | %Inh [15]: 0% | %Inh [16]: 11% | %Inh [17]: 43% | %Inh [18]: 0% | %Inh [19]: 0% | %Inh [20]: 12%

Cc1ccc(NC(=O)c2cccc(C#N)c2)cc1-c1ccc(C(=O)Nc2ccncc2)cc1 [GSK1398463]
%Inh [1]: 40% | %Inh [2]: 0% | %Inh [3]: 11% | %Inh [4]: 19% | %Inh [5]: 0% | %Inh [6]: 47% | %Inh [7]: 29% | %Inh [8]: 0% | %Inh [9]: 23% | %Inh [10]: 24% | %Inh [11]: 0% | %Inh [12]: 98.3% | %Inh [13]: 0% | %Inh [14]: 15% | %Inh [15]: 0% | %Inh [16]: 19% | %Inh [17]: 29% | %Inh [18]: 23% | %Inh [19]: 1% | %Inh [20]: 41%
